Assay results from ChEMBL document CHEMBL3433997, “St. Jude Leishmania screening dataset” (2016).

Experiments:
Format in all cases: functional
[1] = target: Solute carrier family 2, facilitated glucose transporter member 1 (Homo sapiens) (UniProt P11166); test: ST_JUDE_LEISH: Cytotoxicity at 2uM final concentration against transgenic Leishmania Mexicana promastigotes LmGLUT1 that are glucose transport deficient and complemented with the human glucose transporter GLUT1. Activity is measured by DNA content using SYBR green in vitro
Solute carrier family 2, facilitated glucose transporter member 1 (Homo sapiens), sequence (P11166 whole entry): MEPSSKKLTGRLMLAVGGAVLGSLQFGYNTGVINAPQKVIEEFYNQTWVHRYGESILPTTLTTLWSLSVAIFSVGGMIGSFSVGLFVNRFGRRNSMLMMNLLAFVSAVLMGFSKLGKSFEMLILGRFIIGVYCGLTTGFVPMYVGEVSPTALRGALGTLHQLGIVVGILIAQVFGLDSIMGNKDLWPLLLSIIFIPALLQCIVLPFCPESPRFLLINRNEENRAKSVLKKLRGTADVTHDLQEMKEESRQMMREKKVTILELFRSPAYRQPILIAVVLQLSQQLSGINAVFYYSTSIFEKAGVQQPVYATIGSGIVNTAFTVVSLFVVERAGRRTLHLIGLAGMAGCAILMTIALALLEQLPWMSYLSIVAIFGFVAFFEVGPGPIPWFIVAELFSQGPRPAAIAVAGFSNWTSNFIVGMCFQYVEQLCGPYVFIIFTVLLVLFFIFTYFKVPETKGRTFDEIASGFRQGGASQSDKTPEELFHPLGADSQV

[2] = target: Hexose transporter 1 (Plasmodium falciparum) (UniProt O97467); test: ST_JUDE_LEISH: Cytotoxicity at 2uM final concentration against transgenic Leishmania Mexicana promastigotes LmPfHT that are glucose transport deficient and complemented with the Plasmodium falciparum hexose transporter. Activity is measured by DNA content using SYBR green in vitro
[3] = target: Glucose transporter (Leishmania mexicana) (UniProt O61059); test: ST_JUDE_LEISH: Cytotoxicity at 2uM final concentration against transgenic Leishmania Mexicana promastigotes LmGT2 that are glucose transport deficient and complemented with the L. Mexicana glucose transporter 2. Activity is measured by DNA content using SYBR green in vitro

Structure (SMILES)	inhibition [1] [%]	inhibition [2] [%]	inhibition [3] [%]
C[C@H](NC(=O)[C@H](CCCCNC(=O)OC(C)(C)C)NC(=O)OC(C)(C)c1ccc(-c2ccccc2)cc1)C(=O)OCc1ccccc1	3.8	3.27	1.84
Cc1ccc(O)c(C(=O)c2cnc3c(c2)c(-c2ccc(F)cc2)c(C#N)c(=O)n3C)c1	8.51	4.73	1.51
FC(F)(F)c1ccc(CNCC2CCN(Cc3ccc4c(c3)OCO4)CC2)cc1	1.98	2.65	5.32
Cc1cccc2nc(-c3ccc(-c4cccc(CN5CCC(N)C5)c4)s3)[nH]c12 (stereo unspecified)	9.02	8.9	8.23
CC[C@H](C)CNC(=O)c1cncc(-c2ccc(CNCCOc3ccccc3)cc2)c1	1.83	2.11	1.09
O=C(N[C@@H](Cc1ccccc1)C(=O)NC1CCCCCC1)c1ccc(O)c(-c2ccc(Cl)c(Cl)c2)c1	3.99	3.77	3.08
Cc1c(C)n(C2CCCC2)c2ncnc(OC3CCN(CC(=O)NC4CC4)CC3)c12	9.5	6.34	7.75
FC(F)(F)COc1ccc(CCNCCCCNCCc2ccc(OCC(F)(F)F)c3ccccc23)c2ccccc12	-0.09	12.3	1.09
COc1ccc2[nH]ccc(=NN=Cc3cccc(Cl)c3)c2c1	15.1	14.8	11.7
CCCCCCCCc1nc(C)c(Br)c(O)c1Br	3.91	5.98	0.8
CC(C)(C)c1ccc(CN2CCC(NC(=O)c3ccc(-c4cccc(C(F)(F)F)c4)s3)CC2)cc1	1.56	-0.78	-5.64
CC(=O)Nc1ccc(C2NC(=O)NC(c3ccccc3)=C2c2nc3ccccc3s2)cc1 (stereo unspecified)	3.15	0.83	2.69
